Z-score data for 30 compounds are collected here from PubChem BioAssay.

The experiment is described as follows: compound effects on lung adenocarcinoma cell viability – A549, calcein-AM fluorescence, 48 h, basal, profiling panel (AID 1162). Further: test concentration not given here. The conditions noted are these: higher = more signal.
With `O=C(CS)NCCCCCNC(=O)[C@@H]1C[C@@H]2C(=O)NCC(=O)N2[C@@H]1c1cccc(OCCO)c1`, the z-score was 0.686. The figure for `O=C(CS)NCCCCCNC(=O)[C@H]1C[C@H]2C(=O)NCC(=O)N2[C@H]1c1cccc(OCCO)c1` is 0.54; for `CN(C)CCCCNC(=O)[C@@H]1C[C@@H]2C(=O)N[C@@H](CCCCN)C(=O)N2[C@@H]1c1ccc(O)cc1` it is 0.48. Then `COc1ccc(CCNC(=O)[C@@]2(C)c3ccccc3C(=O)N(c3ccc(C)cn3)[C@H]2c2ccc(CO)cc2)cc1`, with -0.0466; and `O=C(NCCN1CCOCC1)[C@@H]1c2ccccc2C(=O)N(Cc2cc(C(F)(F)F)cc(C(F)(F)F)c2)[C@H]1c1ccc(CO)cc1`, with 1.79.

On to `O=C(NCc1ccccc1)[C@@H]1c2ccccc2C(=O)N(C2Cc3ccccc3C2)[C@H]1c1ccc(CO)cc1`, for which the z-score was 0.365.

As to `COCCOC(=O)N1C(=O)[C@@]2(c3cc(C#CC4(O)CCCCCC4)ccc31)[C@H](C(=O)Nc1nc3ccccc3s1)[C@H]1C(=O)O[C@H](c3ccccc3)[C@H](c3ccccc3)N1[C@@H]2c1ccccc1OCCO`, the z-score was 1.29. Turning to `CC1CC/C=C\[C@H]2OC34C=CCN(c5ccc6ccccc6c5)C(=O)[C@H]3N(CCO)C(=O)[C@@H]4C2C(=O)O1` (stereo not given in full), the z-score is -0.099.

Consider `O=C1O[C@@H](c2ccccc2)[C@@H](c2ccccc2)N2[C@@H](c3ccc(OCCO)cc3)[C@]3(C(=O)Nc4ccc(C#CCCO)cc43)[C@@H](C(=O)NC[C@H](O)c3ccccc3)[C@H]12`, for which the z-score was 0.225.

For `O=C1OCCC/C=C\[C@H]2OC34C=CCN(c5ccc6ccccc6c5)C(=O)[C@H]3N(CCCCCO)C(=O)[C@@H]4C12` (stereo not given in full), the z-score was 0.0648. Regarding `CC(C)CNC(=O)[C@@]1(Cc2ccccc2I)c2ccccc2C(=O)N(Cc2ccccc2C(F)(F)F)[C@H]1c1ccc(CO)cc1`, the z-score is -0.942.

Regarding `C#CCOc1ccc(C[C@@H](C(=O)OC)N(CC#C)[C@@H](/C=C/C2CC2)[C@H](O)Cc2ccccc2)cc1`, the z-score is -1.05. Then `CCOC(=O)[C@H]1C/C=C/C[C@H](C(=O)OCC)C(=O)O[C@H]2[C@@H](OC)O[C@H](CO)[C@@H](OC(=O)c3ccc(Br)cc3)[C@@H]2OC1=O`, with 0.645; and `O=C1[C@@]23C=C(Br)[C@H](C[C@@H]2COC3)[C@]12CO2`, with -0.186; and `O=C1NC(=O)C2C1C=CC(C(O)c1ccc(-c3ccccc3)s1)N2Nc1ccc(Cl)cc1Cl` (stereo not given), with -1.95.

In the case of `C=C(C(=O)CC[C@H](OC(C)=O)c1ccccc1OCCO)C(C)C`, the z-score is -2.33. As to `O=C1C2C=CC(C(O)COCc3ccccc3)N(Nc3ccc([N+](=O)[O-])cc3)C2C(=O)N1c1ccccc1` (stereo not given), the z-score is -0.26. In the case of `COCC(=C=CC[C@H](O)c1cccc(OCCO)c1)CCO`, the z-score is -0.243. Then `NCCCCCCNC(=O)[C@H]1C[C@H]2C(=O)N[C@@H](Cc3ccccc3)C(=O)N2[C@H]1c1cccc(OCCO)c1`, with 0.516; and `CCCCCN1CC=CC23O[C@@H]4C=CCOC(=O)[C@@H]4[C@H]2C(=O)N(C(C)CO)[C@@H]3C1=O` (stereo not given in full), with -0.33. Then `CC(c1ccccc1)C(O)C1C=CC2C(=O)N(C)C(=O)C2N1NC(=O)OC(C)(C)C` (stereo not given), with -0.431; and `COCCCNC(=O)[C@@H]1c2ccccc2C(=O)N(Cc2ccccc2)[C@H]1c1ccc(CO)cc1`, with 0.273. Regarding `COCCOC(=O)N1C(=O)[C@@]2(c3cc(C#CCCO)ccc31)[C@H](c1ccc(OCCO)cc1)N1[C@H](c3ccccc3)[C@H](c3ccccc3)OC(=O)[C@H]1[C@@H]2C(N)=O`, the z-score is 0.617. The figure for `COc1ccc(C(=O)Nc2ccc(CN3C(=O)[C@]4(O[C@H](CC(=O)N5CCC[C@H]5CO)[C@@H]([Si](C)(C)c5ccc(OC)cc5)[C@@H]4C)c4ccccc43)cc2)cc1` is -1.14. Turning to `C=CC[C@]1(C(N)=O)COC(c2ccc(OCCCO)cc2)=N1`, the z-score is 0.669. Then `COC(=O)[C@@]1(Cc2ccccc2)[C@H]2c3cc(C(=O)N(C)C)n(CCc4c[nH]c5ccc(O)cc45)c3C[C@H]2CN1C(=O)c1ccccc1`, with -0.206; and `COc1ccc(C#Cc2ccc3c(c2)[C@]2(C(=O)N3)[C@H](c3ccc(O)cc3)N3[C@H](c4ccccc4)[C@H](c4ccccc4)OC(=O)[C@H]3[C@@H]2C(=O)N2CCc3cc(OC)c(OC)cc3C2)cc1`, with -0.258; and `O=C1OCCC=C[C@H]2OC34C=CCN(Cn5nnc6ccccc65)C(=O)[C@H]3N(CCO)C(=O)[C@@H]4C12` (stereo not given in full), with -0.679. Take `CC(C)Cc1ccc(CN2CC[C@@H](N)C2)cc1`: the z-score was -0.336.

For the compound `C[N+](C)(C)CCCCCCNC(=O)[C@H]1C[C@H]2C(=O)N[C@@H](Cc3ccccc3)C(=O)N2[C@H]1c1cccc(OCCO)c1`, the z-score was -0.344.
